According to PubChem BioAssay AID720540 (National Center for Advancing Translational Sciences (NCATS), 2013):
Hit rate of the full screen: of about 1,300 compounds, about 460 (35%) were called active. Roughly 39% stayed inconclusive and do not appear here. Calls come from the whole dose curve; as a rule, active = well fitted inhibition curve with a large enough effect; inconclusive = small, poorly fitted or top-dose-only effect; inactive = flat fitted curve, though single readings scatter. The list shows a part of the results.

Target: Protein phosphatase EYA2 (Homo sapiens) (UniProt O00167)
Sequence (O00167 whole entry, looked up): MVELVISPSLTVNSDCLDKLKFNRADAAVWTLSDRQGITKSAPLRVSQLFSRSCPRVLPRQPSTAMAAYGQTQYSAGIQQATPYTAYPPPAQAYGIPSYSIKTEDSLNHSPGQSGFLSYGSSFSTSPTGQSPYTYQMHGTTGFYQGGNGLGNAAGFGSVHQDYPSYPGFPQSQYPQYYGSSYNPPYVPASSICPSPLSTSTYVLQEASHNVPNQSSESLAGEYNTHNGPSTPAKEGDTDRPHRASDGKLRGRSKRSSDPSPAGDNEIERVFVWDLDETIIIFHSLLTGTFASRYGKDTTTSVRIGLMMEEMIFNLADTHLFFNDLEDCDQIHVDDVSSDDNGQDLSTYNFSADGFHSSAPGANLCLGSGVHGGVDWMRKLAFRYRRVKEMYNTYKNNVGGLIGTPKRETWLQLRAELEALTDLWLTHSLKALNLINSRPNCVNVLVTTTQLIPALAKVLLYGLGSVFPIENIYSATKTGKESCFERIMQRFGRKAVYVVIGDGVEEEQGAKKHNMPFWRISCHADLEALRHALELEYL
Assay: qHTS for Inhibitors of the Phosphatase Activity of Eya2: Confirmatory Assay for Cherry-picked Compounds; note: nearly all actives have a fitted effect of over 65% in size
Details: purified EYA2 phosphatase activity, qHTS confirmation; series mostly up to 46.1 µM
Procedure, shortened: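 Eya2 (0.2 uM working solution) preincubated 10 min at room temperature with compound in pH 7.5 HEPES buffer with MgCl2, BSA, DTT. OMFP added (50 uM working solution), 10 min more; fluorescence 485/525 nm, normalized to EGTA and DMSO.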
Potency is the fitted concentration of half-maximal effect.

Potency, inactive:
CC(Oc1ccc(F)cc1)C(=O)Nc1cc(S(=O)(=O)N2CCCCC2)ccc1N1CCN(C)CC1 (centres undefined)
COc1ccc(N=C2SC(C(=O)N3CCN(c4ccc([N+](=O)[O-])cc4)CC3)CC(=O)N2C)cc1 (centres undefined)
COc1cc2c(cc1OC)C(c1ccc([N+](=O)[O-])cc1)NCC2 (centres undefined)
Cc1cc(Nc2ccc([N+](=O)[O-])cc2)c2ccccc2n1
O=C(Nc1nc2c(F)cc(F)cc2s1)c1ccc([N+](=O)[O-])o1
Cc1cccc(C)c1OCc1cc(C(=O)N2CCN(c3ccccc3)CC2C)no1 (centres undefined)
Cn1cc(SCC(=O)Nc2ccc3c(c2)OCCO3)c2ccccc21
O=C(Nc1ccc(-c2nc3cccnc3s2)cc1)C1CCCO1 (centres undefined)
COc1cc(CNCc2ccc(OC)cc2OC)cc(OC)c1
Cc1cccn2c(=O)c3cc(S(=O)(=O)c4ccc(F)cc4)c(=N)n(Cc4ccco4)c3nc12
Cc1ccc(-c2csc(N3CCN(CCCn4c(C(F)(F)F)nc5ccccc54)CC3)n2)cc1
Cc1nc2c(C(=O)Nc3ccc(N4CCCC(O)C4)cc3)snc2c(=O)[nH]1 (centres undefined)
O=C1c2ccccc2C(=O)N1CCCc1cn(C[C@H]2CC[C@@H]([C@@H]3CC[C@H](Cn4cc(CCCN5C(=O)c6ccccc6C5=O)nn4)O3)O2)nn1

Potency, active:
COc1cc(OC)c(OC)cc1CCC(C)NCCC(c1ccccc1)c1ccccc1 (centres undefined) 8.49 µM
CC1CCN(C(=O)Nc2ccc3nc(-c4ccco4)c(-c4ccco4)nc3c2)CC1 6.75 µM
O=C(O)c1ccc2c(c1)C(=O)N(c1ccc(/C=C/C(=O)c3ccccc3)cc1)C2=O 19 µM
C[N+](C)(CCCCCI)c1ccc(/C=C/c2nc3ccccc3s2)cc1 13.5 µM
COc1cc2c(cc1OC)-c1cc(Nc3ccccc3)nc(=O)n1CC2 6.75 µM
O=C(Nc1ccc(F)cc1)c1nc[nH]c1C(=O)O 15.1 µM
O=S(=O)(Nc1cccc(-c2cn3cccnc3n2)c1)c1ccc(F)cc1 13.5 µM
O=C1C(NS(=O)(=O)c2ccc(Br)cc2)=C(N2CCCCC2)C(=O)c2ccccc21 8.49 µM
Nc1nccnc1C(=O)OCC(=O)Nc1ccc2[nH]c(=O)[nH]c2c1 13.5 µM
Cc1c(CCC(=O)NCCCCCC(=O)O)c(=O)oc2cc3occ(-c4ccccc4)c3cc12 15.1 µM
CN(C)c1ccc(NC(=O)CC(NCc2ccccn2)C(=O)O)cc1 (centres undefined) 0.849 µM
CN(C)c1ccc(/C=C2\C(Cl)=Cc3ccccc32)cc1 5.36 µM
CCC(=O)NC(c1cccs1)c1cc(Cl)c2cccnc2c1O (centres undefined) 1.51 µM
CCc1cc2c(=O)[nH]c(-c3ccccn3)nc2s1 1.69 µM
O=C(CSc1nnc2c3ccccc3c3ccccc3c2n1)Nc1ccccc1F 7.57 µM
COc1ccccc1/C=C/C=N/N1CCN(Cc2cccc3ccccc23)CC1 8.49 µM
